Here are results for 10 compounds from PubChem BioAssay (NCATS).

Inconclusive results are not listed. Calls of active or inactive are those of the source. Unless noted, calls come from the whole dose curve; as a rule, active = well fitted curve in the direction sought with a large enough effect; inconclusive = small, poorly fitted or top-dose-only effect, or another doubt; inactive = no such curve, though single readings can be large; an effect the other way counts as inactive or inconclusive.

The target of experiment [1] is ATP-dependent 6-phosphofructokinase (Trypanosoma brucei brucei) (UniProt O15648). Briefly: qHTS Assay to Find Inhibitors of T. brucei phosphofructokinase: hit validation (AID 492961).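 Note: luminescence reports ADP formed as PFK phosphorylates fructose-6-phosphate with ATP; series mostly up to about 51 µM; % is set by controls: 0 for no effect and ±100 for the full control effect.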 The method in brief:
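ADP-Glo luminescence read-out of ADP formed by 1.25 nM PFK from 0.1 mM ATP and 0.5 mM F6P (TEA pH 8.0, 45 min, RT). Compounds titrated; activity normalized to no-enzyme and full-enzyme controls.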

The nature of experiment [2]: Validation screen for small molecules that induce genotoxicity in human embryonic kidney (HEK293T) cells expressing luciferase-tagged ELG1 (AID 493106). Note: 0% is about no effect. The method in brief: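 Cells were dispensed at 2,000 per well, then 23 nL compound or DMSO was pinned in. After 16 hr at 37 °C and 5% CO2, ONE-Glo reagent was added. Luciferase activity was measured following 30 min at room temperature.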

Experiment [3] deals with ATPase family AAA domain-containing protein 5 (Homo sapiens) (UniProt Q96QE3). The experiment in a line: Validation screen for small molecules that inhibit ELG1-dependent DNA repair in human embryonic kidney (HEK293T) cells expressing luciferase-tagged ELG1 (AID 493107).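 Note: cells co-treated with the DNA-damaging agent 5-fluorouridine alongside compound; series mostly up to about 46 µM; % is set by controls: 0 for no effect and ±100 for the full control effect; inhibitors lower the ELG1-luciferase luminescence signal; nearly all actives have a fitted effect of over 70% in size.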 The method, boiled down: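 Cells are dispensed in 1536-well format, then 5-fluorouridine and compound are pinned in. After a 16 hr incubation at 37 °C and 5% CO2, ONE-Glo is added and luciferase measured on a CCD imager.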
Chain of ATPase family AAA domain-containing protein 5 (Homo sapiens) (Q96QE3 whole entry, looked up, the tested form may be a part): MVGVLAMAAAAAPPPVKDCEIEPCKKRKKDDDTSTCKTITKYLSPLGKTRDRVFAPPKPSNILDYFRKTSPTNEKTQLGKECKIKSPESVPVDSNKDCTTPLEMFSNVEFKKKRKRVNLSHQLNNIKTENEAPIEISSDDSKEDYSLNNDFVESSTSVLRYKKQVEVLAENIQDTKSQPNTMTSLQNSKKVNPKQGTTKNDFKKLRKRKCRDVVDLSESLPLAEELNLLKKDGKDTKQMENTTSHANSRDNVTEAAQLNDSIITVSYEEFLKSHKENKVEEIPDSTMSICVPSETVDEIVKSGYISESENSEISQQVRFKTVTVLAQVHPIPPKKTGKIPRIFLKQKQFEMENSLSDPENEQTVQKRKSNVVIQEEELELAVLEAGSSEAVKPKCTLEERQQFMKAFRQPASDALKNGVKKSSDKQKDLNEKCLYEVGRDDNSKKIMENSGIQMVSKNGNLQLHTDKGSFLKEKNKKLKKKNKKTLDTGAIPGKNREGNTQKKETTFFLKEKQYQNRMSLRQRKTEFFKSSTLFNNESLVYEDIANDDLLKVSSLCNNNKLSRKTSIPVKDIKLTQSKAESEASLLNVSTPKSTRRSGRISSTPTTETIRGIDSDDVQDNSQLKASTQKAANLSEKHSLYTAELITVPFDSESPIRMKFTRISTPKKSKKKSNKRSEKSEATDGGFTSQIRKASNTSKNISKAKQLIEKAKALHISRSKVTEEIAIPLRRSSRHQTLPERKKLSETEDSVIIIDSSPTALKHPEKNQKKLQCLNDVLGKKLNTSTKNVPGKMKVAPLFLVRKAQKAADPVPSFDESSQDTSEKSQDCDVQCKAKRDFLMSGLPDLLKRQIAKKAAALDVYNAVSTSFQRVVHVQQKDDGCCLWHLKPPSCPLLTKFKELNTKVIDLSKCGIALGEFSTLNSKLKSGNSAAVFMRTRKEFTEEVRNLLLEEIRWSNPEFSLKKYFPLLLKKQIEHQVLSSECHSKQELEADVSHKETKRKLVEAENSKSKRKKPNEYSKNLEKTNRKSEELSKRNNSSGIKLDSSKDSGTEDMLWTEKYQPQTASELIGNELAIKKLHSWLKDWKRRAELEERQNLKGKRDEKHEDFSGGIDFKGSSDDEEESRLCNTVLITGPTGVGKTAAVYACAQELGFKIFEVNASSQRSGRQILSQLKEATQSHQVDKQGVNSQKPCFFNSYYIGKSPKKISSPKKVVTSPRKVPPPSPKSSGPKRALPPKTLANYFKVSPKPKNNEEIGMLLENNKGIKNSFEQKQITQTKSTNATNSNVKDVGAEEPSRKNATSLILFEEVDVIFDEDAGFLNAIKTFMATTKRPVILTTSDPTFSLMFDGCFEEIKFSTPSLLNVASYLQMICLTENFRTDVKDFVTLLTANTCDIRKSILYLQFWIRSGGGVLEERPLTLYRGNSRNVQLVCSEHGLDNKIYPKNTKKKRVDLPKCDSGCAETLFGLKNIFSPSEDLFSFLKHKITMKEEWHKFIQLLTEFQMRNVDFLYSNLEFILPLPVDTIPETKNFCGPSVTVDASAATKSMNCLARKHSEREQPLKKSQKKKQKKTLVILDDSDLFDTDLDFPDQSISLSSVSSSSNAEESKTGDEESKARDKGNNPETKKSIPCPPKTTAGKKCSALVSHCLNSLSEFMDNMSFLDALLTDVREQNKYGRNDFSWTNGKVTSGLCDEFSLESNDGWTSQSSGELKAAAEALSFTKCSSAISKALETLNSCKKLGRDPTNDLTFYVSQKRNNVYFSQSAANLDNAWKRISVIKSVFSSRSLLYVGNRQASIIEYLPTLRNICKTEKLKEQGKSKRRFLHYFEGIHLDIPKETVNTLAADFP

Experiment [4] in a line: qHTS for Inhibitors of Cell Surface uPA Generation: Validation Assay (AID 493164).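 Note: RAW 264.7 macrophage cells exposed to compound for 18 h; 0% is about no effect.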 The method, boiled down:
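ATP-Lite luminescence read-out: ATP remains high when uPA activity-dependent LF translocation into the cytoplasm is blocked. RAW 264.7 cells, 18 h compound exposure at 37 C; 7-point titration, 2.45 nM to 38.3 uM final.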

For experiment [5], the target named is Galactokinase (Homo sapiens) (UniProt P51570). Briefly: qHTS Validation Assay for Inhibitors of Human Galactokinase (GALK) (AID 493189). Note: 0% is about no effect. The method in brief: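 GALK (5 nM) with 35 uM ATP and 100 uM galactose in HEPES pH 8.0 with MgCl2, NaCl, DTT and BSA. Reaction ran 1 h at room temperature. Residual ATP read by Kinase-Glo Plus luminescence.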
Chain of Galactokinase (Homo sapiens) (P51570 whole entry, looked up): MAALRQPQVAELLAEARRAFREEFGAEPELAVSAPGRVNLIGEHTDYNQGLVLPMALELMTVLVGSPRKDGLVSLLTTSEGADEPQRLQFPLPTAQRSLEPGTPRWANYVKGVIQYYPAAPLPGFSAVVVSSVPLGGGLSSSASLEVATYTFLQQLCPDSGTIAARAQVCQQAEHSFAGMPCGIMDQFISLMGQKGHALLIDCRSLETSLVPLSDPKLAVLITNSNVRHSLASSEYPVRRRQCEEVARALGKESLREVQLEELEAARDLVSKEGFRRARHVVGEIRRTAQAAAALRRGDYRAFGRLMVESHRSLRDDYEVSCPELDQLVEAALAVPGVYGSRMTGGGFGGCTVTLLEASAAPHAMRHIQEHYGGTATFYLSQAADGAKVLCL
Experiment [6] can be described thus: Validation screen for small molecules that induce DNA re-replication in SW480 colon adenocarcinoma cells (AID 504364). Note: 0% is about no effect. The method in brief:
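Image-based qHTS: compounds were incubated with SW480 cells for 48 hr, nuclei stained with Hoechst, and per-nucleus fluorescence intensity scanned to flag cells with excess DNA content.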

Experiment [7] concerns the target Peptidyl-prolyl cis-trans isomerase NIMA-interacting 1 (Homo sapiens) (UniProt Q13526). Briefly: qHTS Validation Assay to Find Inhibitors of Pin1 (AID 504536; active = well fitted inhibition curve with a large enough effect in the polarisation, with a control signal flat, not every such curve was filed as active; the % refers to the polarisation;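 note: 0% = full Pin1 enzyme wells and -100% = no-enzyme wells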). The method, boiled down: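 Fluorescence polarization competition: compounds (titration) displace HiFluor-488-labeled Pin1-1b peptide from Pin1 (0.3 uM final) in pH 7.5 HEPES buffer with DTT, 10 min at room temperature; %Activity normalized to no-enzyme wells, curves fitted.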

Experiment [8] concerns the target Phosphoglycerate kinase, glycosomal (Trypanosoma brucei brucei) (UniProt P07378). Briefly: qHTS Validation Assay to Find Inhibitors of Phosphoglycerate Kinase (AID 504547).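 Note: control wells lack PGK and mark full inhibition.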 The method, boiled down: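 Luminescence end-point (Kinase-Glo Plus, 10 min) after a 60 min room-temperature coupled reaction. GAPDH at 100nM final supplies 1,3-BPG to PGK. Buffer: 100mM TEA pH 7.6, 5mM MgCl2, 0.01% Tween-20. Wells lacking PGK served as controls.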

Experiment [9] has as its target phosphoglycerate mutase (Leishmania major) (UniProt Q4Q090). The experiment in a line: qHTS Validation Assay to Find Inhibitors of Phosphoglycerate Mutase (AID 504548). Note: series mostly up to about 58 µM; % is set by controls: 0 for no effect and ±100 for the full control effect. The method, boiled down:
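Lm PGAM 1.25nM final; 100 mM TEA pH 7.6, 5 mM MgCl2, 0.01% Tween-20; 45 min RT; Kinase-GloPlus, 10 min; end-point luminescence. Enzyme-free wells as negative controls.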

In experiment [10] the target is Ubiquitin carboxyl-terminal hydrolase 1 (Homo sapiens) (UniProt O94782). Briefly: Inhibitors of USP1/UAF1: Pilot qHTS (AID 504865). Note: nearly all actives have a fitted effect of over 35% in size. Note: potency is the fitted concentration of half-maximal effect. The method in brief: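 USP1/UAF1 complex at 1 nM preincubated 15 min at room temperature with compound, then Ub-Rho substrate added at 150 nM final. Fluorescence (480/540 nm) read kinetically in 50 mM HEPES pH 7.8, 0.5 mM EDTA, 1 mM TCEP, 0.1 mg/ml BSA, 0.01% Tween-20.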
Chain of Ubiquitin carboxyl-terminal hydrolase 1 (Homo sapiens) (O94782 whole entry, looked up): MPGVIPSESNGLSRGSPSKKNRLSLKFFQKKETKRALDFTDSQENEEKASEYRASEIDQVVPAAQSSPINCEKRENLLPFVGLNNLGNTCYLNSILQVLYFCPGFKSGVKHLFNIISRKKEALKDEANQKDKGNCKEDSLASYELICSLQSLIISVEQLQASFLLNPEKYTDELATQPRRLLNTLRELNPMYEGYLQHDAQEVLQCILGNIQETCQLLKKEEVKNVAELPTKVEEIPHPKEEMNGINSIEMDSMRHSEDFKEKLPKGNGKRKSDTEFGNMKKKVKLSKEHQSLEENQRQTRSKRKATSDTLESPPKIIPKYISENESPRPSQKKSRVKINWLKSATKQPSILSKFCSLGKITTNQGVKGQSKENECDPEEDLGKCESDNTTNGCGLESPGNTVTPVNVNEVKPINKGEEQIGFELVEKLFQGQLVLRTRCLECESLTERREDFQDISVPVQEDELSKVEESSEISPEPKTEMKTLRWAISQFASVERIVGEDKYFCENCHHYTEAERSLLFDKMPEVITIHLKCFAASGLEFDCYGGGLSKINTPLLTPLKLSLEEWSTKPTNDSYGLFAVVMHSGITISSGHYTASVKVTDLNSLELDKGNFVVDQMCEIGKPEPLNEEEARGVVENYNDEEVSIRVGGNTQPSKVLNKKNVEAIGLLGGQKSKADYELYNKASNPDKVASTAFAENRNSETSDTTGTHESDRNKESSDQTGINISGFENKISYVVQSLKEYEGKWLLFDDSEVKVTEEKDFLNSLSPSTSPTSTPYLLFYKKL

The nature of experiment [11]: qHTS for Inhibitors of ATXN expression: Validation of Cytotoxic Assay (AID 588349). Note: potency is the fitted concentration of half-maximal effect. The method in brief: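 Titrated compounds are added to cultured HEK293 cells, which are then held at 37 degrees C for 72 hr; loss of intracellular ATP, measured with CellTiter Glo, indicates toxicity.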
The nature of experiment [12]: Nrf2 qHTS screen for inhibitors: Validation (AID 493153; active = well fitted inhibition curve with a large enough effect in the main read-out, with a control signal flat, not every such curve was filed as active). Conditions: Potency: luciferase luminescence; viability change: measured here: cytotoxicity max response. The method in brief:
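A549 ARE_Fluc, 5% FBS OPTI-MEM; cpd titration, 18-24 h, 37°C/5% CO2. Read 1: CellTiter-Fluor (Ex 405/Em 525), cytotox. Read 2: luciferase lum, Nrf2 activity.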

Experiment [13] can be described thus: qHTS for Inhibitors of ATXN expression: Validation (AID 588378). Note: nearly all actives have a fitted effect of over 75% in size. Note: potency is the fitted concentration of half-maximal effect. The method, boiled down: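 HEK293 cells carrying ATXN2-firefly luciferase reporter, treated with compound 24 h at 37 °C. Viability read first by CellTiter-Fluor (405/525 nm), then reporter expression by Bright-Glo luminescence; controls were a known ATXN2 expression inhibitor and a luciferase inhibitor.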

Experiment [14] concerns the target DNA dC->dU-editing enzyme APOBEC-3G (Homo sapiens) (UniProt Q9HC16). The experiment in a line: qHTS for inhibitors of Vif-A3G interactions: Validation (AID 588379). Note: 0% is about no effect. The method, boiled down:
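Yellow fluorescence (Ex 488, Em 500-530) of Vif-coexpressing HeLa A3G-eYFP cells, scanned by Acumen cytometer, reports blocked A3G degradation. Cells plated at 700/well overnight at 37 deg C before compound addition, then a further overnight compound incubation at 37 deg C.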

Experiment [15] addresses Thyrotropin-releasing hormone receptor (Homo sapiens) (UniProt P34981). Briefly: qHTS for Small Molecule Agonists and Allosteric Enhancers of Human TRH Receptor: Validation Screen for Agonists (AID 493127;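 active = calcium activation more than 3 SD above the typical response in the agonist read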;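 note: intracellular calcium rise by fluo-8 fluorescence before TRH EC20 addition; 0% is about no effect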). Conditions: TRH receptor agonist cell assay; at 2 µM; stronger effect = higher value. The method in brief:
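Compounds are added by online pintool to dye-loaded TRHR cells while fluorescence is recorded every second. A rise in calcium signal during the agonist read marks activation; a later 10 nM TRH addition (EC20) serves the separate enhancer mode.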

Chain of phosphoglycerate mutase (Leishmania major) (Q4Q090 1-553): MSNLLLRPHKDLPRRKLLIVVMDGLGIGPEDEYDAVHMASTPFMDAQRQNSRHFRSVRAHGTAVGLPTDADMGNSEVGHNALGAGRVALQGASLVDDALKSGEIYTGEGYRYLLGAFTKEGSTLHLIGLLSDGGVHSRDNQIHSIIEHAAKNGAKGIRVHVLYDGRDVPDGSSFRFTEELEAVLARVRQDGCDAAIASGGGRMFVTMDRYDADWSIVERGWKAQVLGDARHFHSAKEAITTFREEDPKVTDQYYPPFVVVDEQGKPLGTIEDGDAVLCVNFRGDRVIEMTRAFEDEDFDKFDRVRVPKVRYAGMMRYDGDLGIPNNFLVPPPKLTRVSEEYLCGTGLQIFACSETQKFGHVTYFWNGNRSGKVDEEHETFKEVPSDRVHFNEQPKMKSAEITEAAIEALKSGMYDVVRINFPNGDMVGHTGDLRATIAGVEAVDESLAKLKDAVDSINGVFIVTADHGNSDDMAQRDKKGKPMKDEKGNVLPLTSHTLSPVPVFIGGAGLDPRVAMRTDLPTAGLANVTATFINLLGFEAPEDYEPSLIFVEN
Chain of Peptidyl-prolyl cis-trans isomerase NIMA-interacting 1 (Homo sapiens) (Q13526 whole entry, looked up): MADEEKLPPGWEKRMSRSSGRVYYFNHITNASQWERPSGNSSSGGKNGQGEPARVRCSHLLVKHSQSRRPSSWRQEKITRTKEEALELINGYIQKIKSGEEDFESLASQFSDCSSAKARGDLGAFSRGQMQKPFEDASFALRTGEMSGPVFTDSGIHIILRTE
Chain of ATP-dependent 6-phosphofructokinase (Trypanosoma brucei brucei) (O15648 whole entry, looked up): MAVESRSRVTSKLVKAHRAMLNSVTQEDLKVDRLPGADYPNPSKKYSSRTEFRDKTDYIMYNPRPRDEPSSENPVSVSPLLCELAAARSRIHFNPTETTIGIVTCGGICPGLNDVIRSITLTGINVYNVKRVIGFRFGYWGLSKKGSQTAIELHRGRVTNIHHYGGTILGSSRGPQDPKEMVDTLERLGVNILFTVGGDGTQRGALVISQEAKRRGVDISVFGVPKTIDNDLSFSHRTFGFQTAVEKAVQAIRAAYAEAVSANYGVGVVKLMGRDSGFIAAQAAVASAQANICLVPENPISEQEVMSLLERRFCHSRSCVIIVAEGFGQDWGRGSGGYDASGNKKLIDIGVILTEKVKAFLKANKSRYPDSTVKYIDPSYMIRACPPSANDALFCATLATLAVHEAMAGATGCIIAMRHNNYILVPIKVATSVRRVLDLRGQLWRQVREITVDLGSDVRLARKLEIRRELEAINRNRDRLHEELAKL
Chain of Thyrotropin-releasing hormone receptor (Homo sapiens) (P34981 whole entry, looked up): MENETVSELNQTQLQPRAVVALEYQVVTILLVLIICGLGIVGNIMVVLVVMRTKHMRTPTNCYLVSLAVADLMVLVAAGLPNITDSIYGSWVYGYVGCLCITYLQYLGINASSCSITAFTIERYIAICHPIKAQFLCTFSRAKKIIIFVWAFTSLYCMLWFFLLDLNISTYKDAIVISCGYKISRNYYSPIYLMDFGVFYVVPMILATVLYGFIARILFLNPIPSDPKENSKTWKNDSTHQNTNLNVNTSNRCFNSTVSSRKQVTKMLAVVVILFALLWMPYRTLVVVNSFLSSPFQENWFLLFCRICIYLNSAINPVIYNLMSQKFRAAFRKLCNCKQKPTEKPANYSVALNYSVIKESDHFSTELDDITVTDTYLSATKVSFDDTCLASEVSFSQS
Chain of DNA dC->dU-editing enzyme APOBEC-3G (Homo sapiens) (Q9HC16 whole entry, looked up): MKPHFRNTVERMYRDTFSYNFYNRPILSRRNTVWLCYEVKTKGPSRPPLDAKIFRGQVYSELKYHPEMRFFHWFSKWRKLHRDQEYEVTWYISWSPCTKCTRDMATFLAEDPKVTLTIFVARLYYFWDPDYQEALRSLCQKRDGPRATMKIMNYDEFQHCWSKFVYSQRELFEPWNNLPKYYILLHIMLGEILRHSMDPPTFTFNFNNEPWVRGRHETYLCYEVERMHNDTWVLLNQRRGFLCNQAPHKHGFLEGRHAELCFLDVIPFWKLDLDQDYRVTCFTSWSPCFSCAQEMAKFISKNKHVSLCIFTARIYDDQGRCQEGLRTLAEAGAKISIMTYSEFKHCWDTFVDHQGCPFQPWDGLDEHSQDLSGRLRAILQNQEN

For `CN1CCN(C2=Nc3ccccc3Oc3ccc(Cl)cc32)CC1`, the compound was classed as inactive in [1], in experiment [4], in [5], in experiment [6], in [7] and in experiment [8]. For the same compound, in experiment [9], the call was inactive. Also, the Potency entry in [2], in experiment [3], in experiment [10] and in experiment [11] was “inactive” each time.

For the compound `CCCCCCCC/C=C\CCCCCCCC(=O)NCc1ccc(O)c(OC)c1`, the result in [1], in experiment [4], in experiment [7], in [8], in experiment [9] and in experiment [14] was inactive. Also, the Potency result in experiment [2], in [3], in [12], in experiment [11] and in experiment [13] was “inactive” each time. The viability change in experiment [12] is -10.2%.

As to `OCCN1CCN(CC/C=C2/c3ccccc3Sc3ccc(C(F)(F)F)cc32)CC1`, the compound was called inactive in experiment [1], in experiment [4], in [5], in [6], in experiment [7] and in [8]. Also, in experiment [9], the outcome was inactive. Also, the Potency entry in experiment [2] and in [12] was “inactive” throughout. For the same compound, the activation in experiment [15] is 1.19% (inactive). Also, the viability change in experiment [12] was -4.74%. In addition, the Potency is 56.2 µM (active) in experiment [10], 28.2 µM (active) in experiment [11] and 17.8 µM (active) in [13].

Regarding `CN(C)CCN(Cc1cccs1)c1ccccn1`, the result in experiment [1], in experiment [4], in [5], in experiment [6], in experiment [7] and in [8] was inactive. In experiment [9], the compound was classed as inactive. The Potency entry in experiment [2], in [12], in experiment [10], in experiment [11] and in [13] was “inactive” in each case. In addition, the viability change in [12] was -0.0804%.

Regarding `CCCC(C(=O)OCCN(CC)CC)(c1ccccc1)c1ccccc1`, the result in experiment [1], in experiment [4], in [5], in experiment [6], in experiment [7] and in experiment [8] was inactive. In addition, the call in experiment [9] was inactive. Also, the Potency result in [2], in [12], in experiment [10], in experiment [11] and in [13] was “inactive” throughout. For the same compound, in experiment [15], the activation is -7.5% (inactive). Further, the viability change in experiment [12] was -7.4%.

In the case of `CC[N+](C)(C)c1cccc(O)c1`, the call in [1], in [4], in experiment [5], in experiment [6], in [7] and in experiment [9] was inactive. Besides, the Potency entry in experiment [2], in experiment [3], in experiment [10], in experiment [11] and in experiment [13] was “inactive” throughout.

Regarding `O=C(O)CN(CCOCCOCCN(CC(=O)O)CC(=O)O)CC(=O)O`, the compound was classed as inactive in experiment [1], in [5], in experiment [6], in experiment [7], in experiment [8] and in experiment [9]. Further, the Potency entry in experiment [2], in experiment [3], in experiment [12], in experiment [10] and in experiment [11] was “inactive” throughout. For the same compound, the viability change in experiment [12] amounted to 3.82%.

Take `OCCN1CCN(CCCN2c3ccccc3C=Cc3ccccc32)CC1`: the outcome in [1], in experiment [5], in experiment [6], in [7], in [8] and in experiment [9] was inactive. Besides, the Potency entry in experiment [2], in experiment [3], in experiment [12] and in experiment [10] was “inactive” in each case. Moreover, in experiment [12], the viability change was found to be 4.92%.

Consider `CC1=C(C)C(=O)C(CCCCC#CCCCC#CCO)=C(C)C1=O`, for which the compound was classed as inactive in [1], in [4], in experiment [5], in [6], in experiment [7] and in experiment [9]. Moreover, the Potency result in experiment [2] and in experiment [12] was “inactive” throughout. Further, the viability change in experiment [12] turned out to be 5.77%. Moreover, the Potency in experiment [13] is 20 µM (active).

With `O=C(CCCN1CCC(O)(c2cccc(C(F)(F)F)c2)CC1)c1ccc(F)cc1`, the result in experiment [1], in experiment [6] and in experiment [7] was inactive. Further, the Potency entry in [2], in [12], in [10] and in experiment [11] was “inactive” throughout. The activation in [15] is 3.56% (inactive). Moreover, in [12], the viability change was -9.85%.
